The text below walks through data of PubChem BioAssay (NCI).

Some test systems named below: SR leukemia; RPMI-8226 leukemia; OVCAR-8 ovarian; OVCAR-5 ovarian; OVCAR-4 ovarian; SK-OV-3 ovarian; IGROV1 ovarian; OVCAR-3 ovarian; HS 578T breast; NCI/ADR-RES ovarian; T-47D breast; BT-549 breast; MDA-MB-435 melanoma; SW-620 colon; MCF7 breast; HCT-116 colon; HCC-2998 colon; KM12 colon; MDA-MB-468 breast.
Assay in all cases: NCI-60 one-dose screen, 48 h (100 = growth as untreated, 0 = no growth, -100 = all killed)
Common to all, as to settings: 10 µM unless noted

Each structure is given as a SMILES string. Compounds without any hit were thinned out: in the full panel of roughly 83,000, 20% have a hit.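 Method: cells in 96-well plates; compound added at one concentration; 48 h incubation; percent growth measured; values under 10 scored active.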 Unmarked numbers belong to inactive results. Activity calls are given as the source filed them.

Turning to `O=C(N/N=C/c1ccc(B(O)O)s1)c1[nH]c2ccc(Br)cc2c1-c1ccccc1`, the growth with SR leukemia was -22.6% (active); in the assay on RPMI-8226 leukemia, 0.974% (active); in the assay on OVCAR-8 ovarian it was -28.3% (active); in the assay with OVCAR-5 ovarian, -97.6% (active); with OVCAR-4 ovarian it was -63.6% (active); in the assay on SK-OV-3 ovarian, -86.7% (active). The growth is -74.8% (active) with IGROV1 ovarian; -47.1% (active) in the assay with OVCAR-3 ovarian; -25.7% (active) in the assay with HS 578T breast; -33.9% (active) in the assay on NCI/ADR-RES ovarian; -77% (active) in the assay on T-47D breast; -76.2% (active) in the assay on BT-549 breast. The growth in the assay on MDA-MB-435 melanoma was -75.1% (active); in the assay with SW-620 colon, -74% (active); in the assay on MCF7 breast, -67.1% (active); in the assay with HCT-116 colon it was -62.9% (active); with HCC-2998 colon it was -97.7% (active); in the assay with KM12 colon it was -36.5% (active). Moreover, the growth in the assay on MDA-MB-468 breast is -95.9% (active).

As to `CCCCNc1ccc2c3c(cccc13)C(=O)N(c1cccc(-c3nn(-c4ccccc4)cc3-c3nc4ccccc4s3)c1)C2=O`, the growth was 95.5% in the assay on SR leukemia; 95.3% in the assay with RPMI-8226 leukemia; 107% in the assay on OVCAR-8 ovarian; 104% in the assay with OVCAR-5 ovarian; 101% in the assay on OVCAR-4 ovarian; 126% with SK-OV-3 ovarian. For the same molecule, the growth in the assay on IGROV1 ovarian is 98.4%; in the assay with OVCAR-3 ovarian it was 111%; in the assay with HS 578T breast, 110%; with NCI/ADR-RES ovarian it was 98%; in the assay on T-47D breast, 101%; in the assay on BT-549 breast, 117%. The growth in the assay on MDA-MB-435 melanoma was 106%; in the assay on SW-620 colon, 105%; in the assay on MCF7 breast it was 109%; in the assay with HCT-116 colon it was 98.9%; in the assay on HCC-2998 colon it was 119%; in the assay on KM12 colon, 108%. Further, in the assay with MDA-MB-468 breast, the growth was 97.7%.

Turning to `O=C1CC(c2ccc(I)cc2)OC2C=Cc3ccccc3C12` (stereo not drawn), the growth in the assay with SR leukemia was 88.9%; in the assay on RPMI-8226 leukemia, 87.2%; with OVCAR-8 ovarian it was 104%; in the assay with OVCAR-5 ovarian, 115%; in the assay on OVCAR-4 ovarian it was 96.7%; with SK-OV-3 ovarian, 96.7%. The growth was 119% in the assay with IGROV1 ovarian; 125% in the assay on OVCAR-3 ovarian; 104% in the assay on HS 578T breast; 104% in the assay with NCI/ADR-RES ovarian; 87.8% in the assay with T-47D breast; 108% in the assay with BT-549 breast. Moreover, the growth is 97.4% with MDA-MB-435 melanoma; 103% in the assay with SW-620 colon; 83.3% in the assay with MCF7 breast; 98.9% in the assay with HCT-116 colon; 117% in the assay with HCC-2998 colon; 92.9% in the assay on KM12 colon. In the assay with MDA-MB-468 breast, the growth is 123%.

`O=C(c1ccc(O)cc1)C1[C@H](c2ccc(Cl)cc2)[C@@H](c2ccccc2)NC12C(=O)Nc1ccccc12` (stereo partly drawn): the growth in the assay with SR leukemia was -47.2% (active); with RPMI-8226 leukemia it was -3.39% (active); with OVCAR-8 ovarian, 12.5%; in the assay with OVCAR-5 ovarian, 9.48% (active); in the assay on OVCAR-4 ovarian, 9.88% (active); in the assay with SK-OV-3 ovarian, 43.7%. For the same molecule, the growth in the assay with IGROV1 ovarian is 3.49% (active); with OVCAR-3 ovarian, 6.48% (active); in the assay on HS 578T breast it was -11.8% (active); with NCI/ADR-RES ovarian, -35% (active); in the assay with T-47D breast, 11.7%; in the assay with BT-549 breast, -50.7% (active). For the same molecule, the growth is -34% (active) in the assay on MDA-MB-435 melanoma; -12.7% (active) in the assay on SW-620 colon; -6.29% (active) with MCF7 breast; -76.8% (active) with HCT-116 colon; -61.1% (active) with HCC-2998 colon; -13.7% (active) with KM12 colon. Further, in the assay with MDA-MB-468 breast, the growth was -45.2% (active).

`N/C(=N\c1nc2ccccc2s1)NC(=O)Nc1ccccc1[N+](=O)[O-]`: the growth in the assay on SR leukemia is 13.6%; in the assay with RPMI-8226 leukemia it was 2.19% (active); with OVCAR-8 ovarian it was -18.8% (active); in the assay with OVCAR-5 ovarian, 10.9%; in the assay with OVCAR-4 ovarian, 34.9%; in the assay on SK-OV-3 ovarian, 2.97% (active). Also, the growth in the assay with IGROV1 ovarian was 20.2%; in the assay on OVCAR-3 ovarian it was -7.53% (active); in the assay with HS 578T breast, 41.5%; with NCI/ADR-RES ovarian it was -11.3% (active); in the assay on T-47D breast, 34.1%; in the assay with BT-549 breast, 10.5%. The growth is -45.1% (active) with MDA-MB-435 melanoma; 31% in the assay on SW-620 colon; 12.8% with MCF7 breast; 0.0336% (active) in the assay with HCT-116 colon; 8.25% (active) in the assay on HCC-2998 colon; 1.31% (active) in the assay on KM12 colon. Moreover, the growth in the assay with MDA-MB-468 breast was -0.807% (active).

For `COc1ccc(N=Nc2c(N)nn3c(N)c(C#N)c(-c4ccc(F)cc4)nc23)cc1`, the growth was 78.4% with SR leukemia; 50.3% in the assay on RPMI-8226 leukemia; 29.6% with OVCAR-8 ovarian; 95.9% in the assay on OVCAR-5 ovarian; 50.9% in the assay with OVCAR-4 ovarian; 43.1% in the assay on SK-OV-3 ovarian. For the same molecule, the growth in the assay on IGROV1 ovarian was 76.9%; in the assay on OVCAR-3 ovarian, 103%; in the assay on HS 578T breast, 20.6%; in the assay with NCI/ADR-RES ovarian, 25.1%; in the assay on T-47D breast, 55.7%; with BT-549 breast, 49.3%. The growth in the assay with MDA-MB-435 melanoma is 86.2%; with SW-620 colon, 88.6%; in the assay with MCF7 breast it was 57.1%; in the assay with HCT-116 colon, 46.4%; with HCC-2998 colon, 66.7%; with KM12 colon, 56.7%. Moreover, the growth with MDA-MB-468 breast was 46.7%.

With `O=C(c1ccc(Cl)cc1)C1[C@H](c2ccccc2Cl)[C@@H](c2ccccc2)NC12C(=O)Nc1ccc(Cl)cc12` (stereo partly drawn), the growth was -52.8% (active) in the assay on SR leukemia; 2.23% (active) in the assay with RPMI-8226 leukemia; -76.4% (active) with OVCAR-8 ovarian; -53.8% (active) with OVCAR-5 ovarian; -14.4% (active) with OVCAR-4 ovarian; 1.4% (active) in the assay on SK-OV-3 ovarian. Further, the growth with IGROV1 ovarian was -42.5% (active); in the assay on OVCAR-3 ovarian, -28.9% (active); in the assay with HS 578T breast it was -40.4% (active); in the assay on NCI/ADR-RES ovarian, -82.7% (active); with T-47D breast, -71.1% (active); in the assay on BT-549 breast, -87.2% (active). The growth with MDA-MB-435 melanoma is -87.5% (active); in the assay with SW-620 colon, -61.5% (active); in the assay with MCF7 breast, -37.7% (active); in the assay with HCT-116 colon it was -89.3% (active); in the assay with HCC-2998 colon, -85.6% (active); in the assay with KM12 colon, -48% (active). For the same molecule, in the assay on MDA-MB-468 breast, the growth was -52.5% (active).
